# Results filed as inconclusive are left out. Where a call stands in place of a potency, no number is given. Calls of active or inactive are those of the source. Unless noted, the call rests on the fitted dose curve; in most records, active means well fitted curve in the direction sought with a large enough effect; inconclusive means small, poorly fitted or top-dose-only effect, or another doubt; inactive means no such curve, though single readings can be large; an effect the other way counts as inactive or inconclusive.
# Key:
# [1] = target: Cytochrome P450 3A4 (Homo sapiens) (UniProt P08684); test: qHTS Assay for Inhibitors and Substrates of Cytochrome P450 3A4 (AID 884); details: recombinant CYP3A4, Luciferin-PPXE luminescence; series mostly up to 57.1 µM; further: nearly all actives have a fitted effect of over 50% in size; further: potency means the concentration at half of the fitted maximal effect
# Procedure, shortened: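 20 nM human CYP3A4 with 25 uM Luciferin-PPXE (at KM) in 200 mM KPO4, preincubated 10 min with compound; NADPH regeneration started a 60 min RT reaction. Luciferin detected by luminescence, normalized to 57 uM ketoconazole as full inhibition.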
# [2] = Confirmation and Secondary Assay for Modulators of Hemoglobin Beta Chain Splicing at IVS2 654 locus (AID 910); details: HeLa EGFP-654 splicing reporter, GFP fluorescence, 48 h; series mostly up to 46.1 µM;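 further: HeLa cells stably carrying EGFP split by mutant beta-globin IVS2-654 intron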
# Procedure, shortened: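 HeLa cells stably expressing EGFP interrupted by β-globin IVS2-654 intron, seeded overnight in Opti-MEM/2% FCS, then treated 2 days at 37 °C. Restored splicing read as total peak GFP intensity per well by laser scanning cytometry (488 nm excitation, 500–520 nm emission); 500 nM antisense PNA as control.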
# [3] = Confirmation and Secondary Assay for Modulators of Hemoglobin Beta Chain Splicing at IVS2 705 locus (AID 930); details: HeLa EGFP-705 splicing reporter, GFP fluorescence, 48 h; series mostly up to 46.1 µM;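 further: HeLa cells stably expressing the EGFP-705 splicing reporter; GFP fluorescence per well restored by corrected splicing of the IVS2-705 intron in EGFP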
# Procedure, shortened: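 Stable HeLa line with EGFP disrupted by mutant beta-globin intron 2 (705). Overnight attachment, then 2 days of compound at 37C, 5% CO2. Signal: peak GFP intensity summed over objects 5-250 µm.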
# [4] = target: Cytochrome P450 3A4 (Homo sapiens) (UniProt P08684); test: qHTS Assay for Activators of Cytochrome P450 3A4 (AID 885); details: recombinant CYP3A4, Luciferin-PPXE luminescence, 60 min; series mostly up to 57.1 µM; further: nearly all actives have a fitted effect of over 65% in size
# Procedure, shortened: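 Steps: enzyme/substrate mix dispensed; compound added, 10 min RT; NADPH regeneration solution added, 60 min RT; luciferin detection buffer stops reaction; 20 min later luminescence measured.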
# [5] = qHTS Assay for Identification of Small Molecule Antagonists for NFkB Signaling Pathway (AID 895; active means well fitted inhibition curve with a large enough effect in the signal ratio, with a control signal flat, not every such curve was filed as active; the % refers to the signal ratio); details: NFkB beta-lactamase reporter cells, FRET ratio 460/530, stimulated with 10 pM TNF alpha; series mostly up to 38.3 µM
# Procedure, shortened: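 ME-180 NFkB-bla cells (beta-lactamase under NFkB response element), plated overnight, treated with compound then 10 pM TNF alpha (about EC50) for 5 hrs at 37 C. LiveBLAzer FRET read at 460/530 nm emission, 405 nm excitation.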
# [6] = qHTS Assay for Identification of Small Molecule Agonists for Thrombopoietin (TPO) Signaling Pathway (AID 917); details: TPO signaling pathway reporter cells, agonist qHTS; stimulated with TPO at its EC50; further: potency means the concentration at half of the fitted maximal effect
# Procedure, shortened: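 Reporter: GpIIb promoter–luciferase in murine Ba/F3 expressing human TPO receptor. Pre-starved of IL-3 overnight; compounds with 26 pM TPO, 24 hrs, 37 C/5% CO2; luminescence read.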
# [7] = target: Muscarinic acetylcholine receptor M1 (Rattus norvegicus) (UniProt P08482); test: qHTS Assay for Antagonists of Acetylcholine Muscarinic M1 Receptor: Measurement of IP-One Response (AID 944); details: CHO-M1 cells, IP-One HTRF, antagonist mode; series mostly up to 46.1 µM; further: nearly all actives have a fitted effect of over 75% in size
# Procedure, shortened: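 CHO cells expressing rat M1 receptor, recovered overnight, were pre-incubated 10 min with compound, then stimulated 30 min with carbachol at EC80 (200 nM) in LiCl-containing buffer, pH 7.4. IP1 accumulation was read by HTRF (620/665 nm).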
# [8] = target: Pyruvate kinase (Leishmania mexicana) (UniProt Q27686); test: qHTS Validation Assay for Inhibitors of Leishmania Mexicana Pyruvate Kinase (AID 945); details: purified L. mexicana pyruvate kinase, enzyme activity, E451W mutant enzyme; series mostly up to 57.5 µM
# Procedure, shortened: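 Mutant LmPYK (E451W), 0.2 nM, plus 0.5 mM PEP and 0.1 mM ADP in 50 mM imidazole pH 7.2 containing 0.01% Tween 20 and 0.05% BSA. Incubated 1 h at room temperature; luminescence via PKLight, normalized to DMSO.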
# [9] = target: Pyruvate kinase PKM (Homo sapiens) (UniProt P14618); test: qHTS Assay for Activators of Human Muscle Pyruvate Kinase (AID 954; active means well fitted curve in the direction sought with a large enough effect, not every such curve was filed as active); details: purified human muscle pyruvate kinase, luciferase-coupled luminescence, 1 h; series mostly up to 57.5 µM
# Procedure, shortened: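 Reaction: 0.1 nM purified PKM2 with 0.5 mM phosphoenolpyruvate and 0.1 mM ADP, room temperature, 1 h. Readout: luciferase-based ATP luminescence after stop reagent. Activators judged against a 0.3 nM enzyme column.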
# [10] = target: Cytochrome P450 2C19 (Homo sapiens) (UniProt P33261); test: qHTS Assay for Inhibitors and Substrates of Cytochrome P450 2C19 (AID 899); details: recombinant CYP2C19, luciferin-H EGE luminescence; series mostly up to 11.4 µM; further: nearly all actives have a fitted effect of over 60% in size
# Procedure, shortened: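 Signal comes from luciferase acting on luciferin released by CYP2C19-mediated hydroxylation of Luciferin-H EGE, 10uM (KM). Assay mix: 5nM enzyme, 50mM KPO4; 60 min at 37C with NADPH regeneration. Data normalized against 57uM ketoconazole.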
# Chain of Cytochrome P450 3A4 (Homo sapiens) (P08684 whole entry, looked up): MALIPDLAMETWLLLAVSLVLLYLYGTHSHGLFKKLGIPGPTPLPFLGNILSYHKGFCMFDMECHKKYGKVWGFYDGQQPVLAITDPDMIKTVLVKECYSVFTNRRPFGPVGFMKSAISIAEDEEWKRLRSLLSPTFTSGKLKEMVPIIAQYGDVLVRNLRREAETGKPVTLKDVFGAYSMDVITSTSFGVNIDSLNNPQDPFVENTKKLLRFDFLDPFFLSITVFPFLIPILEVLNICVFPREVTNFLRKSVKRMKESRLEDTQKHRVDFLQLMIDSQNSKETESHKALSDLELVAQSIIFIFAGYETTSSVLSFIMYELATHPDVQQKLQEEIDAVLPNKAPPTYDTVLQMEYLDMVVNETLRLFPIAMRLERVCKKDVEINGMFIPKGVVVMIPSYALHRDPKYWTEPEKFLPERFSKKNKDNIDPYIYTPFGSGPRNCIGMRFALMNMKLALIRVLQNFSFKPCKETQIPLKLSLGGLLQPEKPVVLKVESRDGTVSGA
# Chain of Cytochrome P450 2C19 (Homo sapiens) (P33261 whole entry, looked up): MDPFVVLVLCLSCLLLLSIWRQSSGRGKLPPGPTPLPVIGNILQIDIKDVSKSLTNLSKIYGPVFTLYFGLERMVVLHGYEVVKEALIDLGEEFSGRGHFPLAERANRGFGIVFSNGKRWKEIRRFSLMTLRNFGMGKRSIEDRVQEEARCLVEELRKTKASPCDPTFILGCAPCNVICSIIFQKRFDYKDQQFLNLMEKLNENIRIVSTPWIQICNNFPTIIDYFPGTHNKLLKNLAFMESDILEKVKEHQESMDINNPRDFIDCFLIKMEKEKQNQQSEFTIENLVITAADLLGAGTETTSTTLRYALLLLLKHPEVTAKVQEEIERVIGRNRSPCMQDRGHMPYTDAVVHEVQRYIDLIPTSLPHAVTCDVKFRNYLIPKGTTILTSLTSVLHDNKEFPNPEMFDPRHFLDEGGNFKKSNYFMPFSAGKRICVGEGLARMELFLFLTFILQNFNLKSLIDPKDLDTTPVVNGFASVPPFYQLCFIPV
# Chain of Muscarinic acetylcholine receptor M1 (Rattus norvegicus) (P08482 whole entry, looked up): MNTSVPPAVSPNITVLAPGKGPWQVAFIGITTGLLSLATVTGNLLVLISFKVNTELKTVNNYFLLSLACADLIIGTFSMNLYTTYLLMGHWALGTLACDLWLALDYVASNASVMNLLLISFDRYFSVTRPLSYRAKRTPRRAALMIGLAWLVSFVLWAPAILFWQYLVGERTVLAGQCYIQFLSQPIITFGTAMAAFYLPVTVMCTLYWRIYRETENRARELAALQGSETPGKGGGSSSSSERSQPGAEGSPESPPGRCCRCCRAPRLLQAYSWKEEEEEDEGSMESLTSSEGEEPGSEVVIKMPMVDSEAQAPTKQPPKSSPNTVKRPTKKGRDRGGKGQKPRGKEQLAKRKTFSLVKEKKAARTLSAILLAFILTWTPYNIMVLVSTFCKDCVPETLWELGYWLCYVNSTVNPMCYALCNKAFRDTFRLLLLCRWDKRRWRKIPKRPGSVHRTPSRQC
# Chain of Pyruvate kinase (Leishmania mexicana) (Q27686 2-499 E452W): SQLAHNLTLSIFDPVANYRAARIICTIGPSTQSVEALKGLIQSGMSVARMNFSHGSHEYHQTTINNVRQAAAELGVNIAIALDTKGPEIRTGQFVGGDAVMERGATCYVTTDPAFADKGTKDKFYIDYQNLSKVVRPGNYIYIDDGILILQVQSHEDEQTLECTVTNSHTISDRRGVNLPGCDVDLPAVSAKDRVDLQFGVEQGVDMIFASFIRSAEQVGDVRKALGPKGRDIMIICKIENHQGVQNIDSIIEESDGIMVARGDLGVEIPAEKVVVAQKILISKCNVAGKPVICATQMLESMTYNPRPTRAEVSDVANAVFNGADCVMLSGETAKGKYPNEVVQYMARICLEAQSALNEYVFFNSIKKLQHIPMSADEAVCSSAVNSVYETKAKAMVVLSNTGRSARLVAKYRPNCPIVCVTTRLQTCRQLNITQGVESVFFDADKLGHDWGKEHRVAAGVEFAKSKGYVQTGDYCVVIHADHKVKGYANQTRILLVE
# Chain of Pyruvate kinase PKM (Homo sapiens) (P14618 whole entry, looked up): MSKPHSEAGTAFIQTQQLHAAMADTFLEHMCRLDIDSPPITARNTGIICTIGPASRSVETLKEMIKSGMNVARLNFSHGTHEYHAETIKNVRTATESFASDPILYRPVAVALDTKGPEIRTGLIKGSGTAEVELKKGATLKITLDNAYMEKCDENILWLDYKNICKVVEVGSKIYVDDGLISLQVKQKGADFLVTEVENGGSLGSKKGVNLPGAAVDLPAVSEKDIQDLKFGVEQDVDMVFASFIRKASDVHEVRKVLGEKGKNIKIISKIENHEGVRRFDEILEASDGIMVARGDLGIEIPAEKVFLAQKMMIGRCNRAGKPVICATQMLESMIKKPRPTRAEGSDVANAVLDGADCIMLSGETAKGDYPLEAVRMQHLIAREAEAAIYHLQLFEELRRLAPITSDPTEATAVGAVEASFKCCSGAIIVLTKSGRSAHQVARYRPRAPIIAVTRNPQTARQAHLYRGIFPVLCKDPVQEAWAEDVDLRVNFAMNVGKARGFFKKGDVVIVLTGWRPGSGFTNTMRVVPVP
smiles,measurement,setting,value
COc1c(N2C[C@@H]3CCCN[C@H]3C2)c(F)cc2c(=O)c(C(=O)O)cn(C3CC3)c12,Potency,[1],inactive
same,outcome,[2],inactive
same,outcome,[3],inactive
O=c1c2ccccc2nc2n1CCc1c-2[nH]c2ccccc12,outcome,[4],inactive
same,outcome,[5],inactive
same,Potency,[6],0.316 µM (active)
same,outcome,[7],inactive
same,outcome,[8],inactive
same,outcome,[9],inactive
O=C(O)c1ccc2cc(-c3ccc(O)c(C45CC6CC(CC(C6)C4)C5)c3)ccc2c1,Potency,[1],31.6 µM (active)
same,outcome,[4],inactive
Nc1ccc(S(=O)(=O)Nc2ncccn2)cc1,outcome,[2],inactive
same,outcome,[3],inactive
CC(C)c1ccc(Cn2ccc3c4c(N)nc(NC5CC5)nc4ccc32)cc1,Potency,[1],6.31 µM (active)
same,outcome,[4],inactive
O=C(O)[C@H](Cc1c[nH]c2ccccc12)N1C(=O)c2ccccc2C1=O,outcome,[10],inactive
Cc1coc2c1C(=O)C(=O)c1c-2ccc2c1CCCC2(C)C,Potency,[1],inactive
same,outcome,[2],inactive
same,outcome,[3],inactive
CC[C@@]1(O)C(=O)OCc2c1cc1n(c2=O)Cc2cc3cc(O)ccc3nc2-1,outcome,[3],inactive
